Compound activity deposited in PubChem by National Center for Advancing Translational Sciences (NCATS).
In the library only some 8.1% were active in any assay of this set; here they are far more common.
MCF10A rerep: DNA re-replication induction in MCF 10a cells; MCF 10A DNA re-replication, Hoechst nuclear intensity, 48 h; Potency, µM (series often up to 46.1 µM), without a hit: top-dose activity, positive = re-replication, hits mostly activators; 350,000 tested, 2.9% active; AID 624296; further: % of control where 0% means no effect; nearly all actives have a fitted effect of over 50% in size
ELG1 repair inh: blocks ELG1-dependent DNA repair in HEK293T cells; HEK293T ELG1-luciferase reporter, luminescence, 16 h; DNA damage induced by 5-fluorouridine; Potency, µM (top dose mostly 46.1 µM), for the others: at the highest dose activity change, negative = inhibition, most hits filed as inhibitors; 330,000 tested, 2.3% active; further: on the % scale 0 is the no-effect control and ±100 the full control effect; nearly all actives have a fitted effect of over 55% in size
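Overnight (16 hr) co-exposure of 2,000 cells/well to 5-fluorouridine and compound at 37 °C preceded detection. Luciferase was quantified via ONE-Glo luminescence; loss of signal denotes inhibition.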
SW480 rereplic: induces DNA re-replication in SW480 colon adenocarcinoma cells; SW480 DNA re-replication, Hoechst DNA content imaging, 48 h; Potency, µM (series often up to 46.1 µM), for the others: at the top dose re-replication activation, hits mostly activators; AID 624297; 340,000 tested, 1.8% active; further: % of control where 0% means no effect; nearly all actives have a fitted effect of over 55% in size
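Hoechst fluorescence of nuclei (405 nm excitation, 500-530 nm emission) measured by plate-scanning imager after 48 hr compound exposure at 37 C; re-replication scored as increased number of nuclei with elevated intensity.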
KB-3-1 cytotox: kills parental KB-3-1 adenocarcinoma cells | AID 1347075 | KB-3-1 viability, CellTiter-Glo ATP luminescence, 72 h | 400,000 tested, 1.4% active | Potency, µM (titrated, usually from 46.1 µM), usual class: cytotoxic; further: on the % scale 0 is the no-effect control and ±100 the full control effect; nearly all actives have a fitted effect of over 60% in size
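Cytotoxicity measured as CellTiter-Glo luminescence after 72 h at 37 C. Compound titrations were pinned onto drug-naive KB-3-1 parental adenocarcinoma cells grown in DMEM with 10% FBS, and normalized data fitted to concentration-response curves.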
KB-V1 cytotox: KB-V1 MDR subline cytotoxicity; KB-V1 MDR cells viability, CellTiter-Glo, 72 h; Potency, µM (top dose mostly 46.1 µM), actives largely listed as cytotoxic; 400,000 tested, 3.4% active; AID 1347076; further: on the % scale 0 is the no-effect control and ±100 the full control effect; nearly all actives have a fitted effect of over 60% in size
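Cytotoxicity toward P-gp-expressing KB-V1 cells was determined as loss of CellTiter-Glo luminescence after 72 h at 37 degrees C. Compounds were tested in quantitative HTS format across a concentration range, with curves fitted to normalized data.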
* hit, by the source's call; i = inactive; ? = inconclusive; . = no result shown; [ ] = remark or other dose. The call rests on the fitted dose curve; in most records, active means well fitted curve in the direction sought with a large enough effect; inconclusive means small, poorly fitted or top-dose-only effect, or another doubt; inactive means no such curve, though single readings can be large; an effect the other way counts as inactive or inconclusive. Potency means the concentration at half of the fitted maximal effect.

SMILES	MCF10A rerep	ELG1 repair inh	SW480 rereplic	KB-3-1 cytotox	KB-V1 cytotox
COc1ccc(NC(=S)N2CCC(Cc3ccccc3)CC2)cc1	7.2%	?	-2.3%	i	i
Cc1ccc(-c2cc(C(=O)N(C)Cc3cnn(C)c3C)c3cc(Br)ccc3n2)cc1	16.4µM*	5.8µM*	9.2%	?	?
COc1ccc([N+](=O)[O-])cc1NC(=O)C(C)N(C)Cc1cccc(OC)c1OC (centres undefined)	29.6%	9.2µM*	17.0%	i	8.2µM*
c1ccc(COc2ncnc3c2ncn3CCCN2CCN(Cc3cccc4ccccc34)CC2)cc1	.	.	.	14.6µM*	?
CCCC(=O)NC(c1ccc(N(C)C)cc1)c1c(O)ccc2ccccc12 (centres undefined)	-1.0%	0.5%	-2.3%	i	14.6µM*
O=C(O)CSCc1nc2cccnc2n1C1CCCCC1	?	0.3%	?	i	i
Cc1cccc(NC(=S)N/N=C/c2cccc(O)c2)c1C	?	18.3µM*	7.31µM*	3.26µM*	6.51µM*
NCCCn1cnc2ccccc21	0.581µM*	9.3%	-3.7%	i	?
O=C(NCCS(=O)(=O)N1CCN(c2cccc(Cl)c2)CC1)C1CCCC1	0.4%	?	5.4%	i	?
Cc1cc(C)c2nc(NCCCNC(=S)NCCCN(C)C)c(C#N)cc2c1	18.4µM*	-9.8%	11.6µM*	?	i
CCOc1ccc(NC(=O)Cn2cc(S(=O)(=O)c3ccc(C)cc3)c(=O)c3cc(F)ccc32)cc1	.	.	.	i	i
COc1cc(C(=O)N2CCN(c3cccc(C)c3C)CC2)cc(OC)c1OC	10.3µM*	?	0.731µM*	0.82µM*	2.59µM*
CCc1cc(=O)oc2c(C)c(OS(C)(=O)=O)ccc12	-5.2%	.	-2.8%	i	4.11µM*
Cc1cccc(-n2cnc3c(c2=O)c2nc4ccccc4nc2n3Cc2ccco2)c1	?	18.4µM*	14.3%	?	i
COc1ccc(NC(=O)CN2CCN(c3ccccc3F)CC2)c(OC)c1	.	.	.	i	i
CCC1=[N+](CC(=O)c2ccc(Br)cc2)CCn2c(C)ccc21	?	?	-11.6%	?	?
CC(=O)Nc1cccc(OCC(O)Cn2c(C)nc3ccccc32)c1 (centres undefined)	1.3%	?	-7.9%	?	i
c1ccc(CNc2ncnc3c2cnn3-c2ccccc2)cc1	9.2µM*	?	13µM*	5.17µM*	2.59µM*
Cc1nc2c(ccc3nc(NC(=O)C(c4ccccc4)c4ccccc4)sc32)s1	16.4µM*	?	9.1%	i	i
CCOC(=O)c1c(NC(=O)c2nn(CC)cc2Br)c(C#N)nn1-c1ccccc1	-1.1%	?	3.5%	i	16.4µM*
C[C@H](CO)N1C[C@H](C)[C@@H](CN(C)S(=O)(=O)c2ccc(F)cc2)Oc2ccc(NC(=O)Nc3ccc(C(F)(F)F)cc3)cc2C1=O	-46.9%	20.6µM*	-0.6%	?	i
O=C(c1ccc2nsnc2c1)N1CCN(c2ccc([N+](=O)[O-])cc2)CC1	6.9%	16.4µM*	?	?	i
COc1ccccc1OCCCn1c(=O)oc2ccccc21	2.0%	?	-5.6%	i	i
Cc1ccc(-n2ncc3c(NCCc4ccccc4)ncnc32)cc1C	.	.	.	i	i
O=C(Nc1ncc([N+](=O)[O-])s1)c1ccc2c(c1)OCO2	-2.8%	?	8.1%	23.1µM*	?
SMILES	MCF10A rerep	ELG1 repair inh	SW480 rereplic	KB-3-1 cytotox	KB-V1 cytotox
O=C(O)CCc1ccc(-c2ccccc2)n1NC(=O)c1cccs1	-15.1%	15.1%	23.1µM*	i	i
Cc1sc2cc3c(c(C(=O)c4ccccc4)[n+]2c1C)-c1cccc2cccc-3c12	11.6µM*	23.1µM*	?	7.31µM*	i
O=C(Cn1cnc2c(NCc3ccccc3)ncnc21)NCc1ccc2c(c1)OCO2	?	?	?	i	i
Cc1nc2c(ccc3nc(NC(=O)c4ccc5c(c4)OCCO5)sc32)s1	2.31µM*	?	?	i	i
CC1(C)CC(=O)C2=C(C1)Oc1ncn(Cc3ccco3)c(=N)c1C2c1ccccc1 (centres undefined)	-3.4%	?	9.1%	i	?
CC(=O)O[C@H]1C(=O)[C@]2(C)[C@H]([C@H](OC(=O)c3ccccc3)[C@]3(O)C[C@H](OC(=O)[C@H](O)[C@@H](NC(=O)c4ccccc4)c4ccccc4)C(C)=C1C3(C)C)[C@]1(OC(C)=O)CO[C@@H]1C[C@@H]2O	93.2%	.	?	0.164µM*	18.4µM*
Cc1ccc(-c2csc(=Nc3cccnc3)n2CCCN2CCCC2=O)cc1C	24.6%	?	9.5%	?	?
C/C(=N/NC(=O)c1ccoc1C)c1ccc(N2CCOCC2)cc1	-2.7%	?	-10.6%	i	i
CCSc1oc(-c2ccco2)nc1S(=O)(=O)c1ccc(Br)cc1	.	.	.	i	i
O=C(c1cc2ccccc2oc1=O)N1CCSC1c1ccco1 (centres undefined)	?	-16.8%	-6.2%	i	i
O=C(N/N=C/c1cn(Cc2ccccc2)c2ccccc12)c1ccncc1	11.9%	18.3µM*	?	i	?
COc1ccc2oc3cc(C)[n+]([O-])c(-c4ccc(Cl)cc4)c3c2c1	16.6%	?	-1.2%	?	?
O=C1N=C(N2CCOCC2)S/C1=C/c1ccc(-c2ccc(F)cc2)o1	?	?	?	i	i
COc1ccc(Cl)cc1N(C)C(=O)CCc1nc(-c2ccc(C)cc2)no1	9.6%	?	-5.0%	i	?
O=C(c1sc2ccccc2c1Cl)N(Cc1ccccc1)C1CCS(=O)(=O)C1 (centres undefined)	3.2%	?	1.4%	i	20.6µM*
CSCC[C@@H](C(=O)NCCCCCCCCCCC(=O)N1CCN(C(=O)OC(C)(C)C)CC1)n1cc(CCO)nn1	6.5%	18.3µM*	2.5%	?	i
Nc1ccccc1-c1nc2ccccc2[nH]c1=O	-2.2%	?	?	i	i
Cc1cccc(C)c1NC(=O)/C(C#N)=C/c1ccsc1	?	11.2%	1.46µM*	i	i
COc1ccc(C(=O)C[n+]2cc(-c3ccc(OC)cc3)n3c2CCCC3)cc1	6.6%	7.3µM*	?	?	?
CCC(=O)c1ccc(OCCn2cnc3ccccc32)cc1	-4.0%	9.0%	-2.1%	i	20.6µM*
CCCn1c(SCC(=O)N2CCN(c3ccc(OC)cc3)CC2)nc2c1c(=O)n(C)c(=O)n2C	?	20.6µM*	-2.6%	i	?
